Assay [1] in a line: NCI Yeast Anticancer Drug Screen. Data for the rad50 strain (AID 155).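 Also: 0% = growth of vehicle-only cultures of the same strain.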 Particulars: S. cerevisiae rad50 strain growth inhibition, stronger effect = higher value; at 50.0 µM unless noted. In a few lines:
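Readout: growth inhibition relative to vehicle-treated cultures. Compound exposure was carried out in a genetically defined yeast strain deficient in DNA damage repair.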

The nature of assay [2]: NCI Yeast Anticancer Drug Screen. Data for the mec2-1 strain (AID 157). Particulars: S. cerevisiae mec2-1 strain, stronger effect = higher value; at 50.0 µM unless noted. In a few lines: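 mec2-1 yeast strain, carrying an alteration in DNA damage repair or cell cycle control, was exposed to compounds; growth inhibition was measured relative to vehicle-treated controls.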
Assay [3] can be described thus: NCI Yeast Anticancer Drug Screen. Data for the sgs1 mgt1 strain (AID 161).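 Also: 0% = growth of cultures given vehicle only.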 The note with it: S. cerevisiae sgs1 mgt1 strain, stronger effect = higher value; at 50.0 µM unless noted. A digest of the protocol: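 Growth of a repair-deficient yeast mutant was monitored after compound treatment and expressed as inhibition relative to vehicle-treated cultures.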
Assay [4] in a line: NCI Yeast Anticancer Drug Screen. Data for the cln2 rad14 strain (AID 165).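 Also: 0% = growth equal to vehicle treated cultures.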 The note with it: S. cerevisiae cln2 rad14 strain, stronger effect = higher value; at 50.0 µM unless noted. In a few lines:
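Yeast carrying cln2 and rad14 alterations (cell cycle control and DNA damage repair) were exposed to compounds. Growth inhibition was measured against vehicle-treated controls.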

Assay [5] is described as follows: NCI Yeast Anticancer Drug Screen. Data for the bub3 strain (AID 167). The note with it: S. cerevisiae bub3 mutant strain, stronger effect = higher value; at 50.0 µM unless noted. A digest of the protocol:
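Readout: yeast growth inhibition, expressed relative to vehicle-only wells. The test organism is a mutant strain from a panel with lesions in DNA repair or checkpoint genes.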

Assay [6] is described as follows: NCI Yeast Anticancer Drug Screen. Data for the mlh1 rad18 strain (AID 175). Particulars: S. cerevisiae mlh1 rad18 strain growth inhibition, stronger effect = higher value; at 50.0 µM unless noted. In a few lines: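 Growth inhibition of the yeast strain was measured after compound exposure and expressed relative to vehicle-treated controls. The strain carries defined defects in DNA damage repair.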

From PubChem BioAssay (NCI) come the findings set out here.

Values joined by “and” are separate entries in the source; they are usually repeats but may differ in a detail not shown here. Equal values may be shown once. Compounds without any hit were thinned out: in the full panel of roughly 79,000, 15% have a hit. Values without a mark were called inactive. Active and inactive are the calls of the source. Rule as the data show it: active = growth inhibition above about 70%; inactive = the rest.

For `CCCCCCCCCCCCN1CCCC(O)C1` (stereo not given), the growth inhibition in assay [1] was 66.8%; in assay [2] it was 60.8%; in assay [3], 74.4% (active); in assay [4], 56.4%; in assay [5] it was 70.6% (active); in assay [6], 78.1% (active).
In the case of `C=C1CC(CCCC2CC(=C)C(=O)O2)OC1=O` (stereo not given), the growth inhibition was 5.8% in assay [1]; 12.9% in assay [2]; -4.1% in assay [3]; -50.7% in assay [4]; -11.2% in assay [5]; 6.15% in assay [6].
With `C=C(NC(=O)C(=C)NC(=O)c1csc(C2=NC3c4csc(n4)C4NC(=O)c5csc(n5)C(C(C)(O)C(C)O)NC(=O)C5CSC(=N5)/C(=C/C)NC(=O)C(C(C)O)NC(=O)c5csc(n5)C3(CC2)NC(=O)C(C)NC(=O)C(=C)NC(=O)C(C)NC(=O)C(C(C)CC)NC2C=Cc3c(C(C)O)cc(nc3C2O)C(=O)OC4C)n1)C(N)=O` (stereo not given), the growth inhibition in assay [1] was 11.9% and 15.1%; in assay [2] it was 10.8% and -10.4%; in assay [3] it was 13.8% and 18.1%; in assay [4], 29.5% and 23.2%; in assay [5], 34.2% and 32.5%; in assay [6], 13.2% and 36.2%.
As for `Cc1nc(N)c(N)c(=O)[nH]1`, the growth inhibition in assay [1] is -0.6%; in assay [2], -1.35%; in assay [3], -1.75%; in assay [4], -5.6%; in assay [5], -9.6%; in assay [6] it was -2.6%.
For `CN(C1=CC(=O)c2ccccc2C1=O)C1CCCCC1`, the growth inhibition in assay [1] is 14.1%; in assay [2] it was 49.5%; in assay [3], 37.4%; in assay [4] it was -7.05%; in assay [5], 63%; in assay [6], 42.2%.
`Cc1ccc2ccc3ccccc3c2c1`: the growth inhibition was 46% in assay [1]; 1.45% in assay [2]; 9.2% in assay [3]; 20.4% in assay [4]; 17.9% in assay [5]; 26.2% in assay [6].
Consider `CCC(=O)c1ccc(OC)cc1OC`, for which the growth inhibition in assay [1] is -13.6%; in assay [2] it was 1.25%; in assay [3], -4.8%; in assay [4], -2.05%; in assay [5], 4.4%; in assay [6], -20.1%.
In the case of `CCOC(=O)C(C#N)=C(C)C`, the growth inhibition in assay [1] is -12.6% and 26.9%; in assay [2] it was 7.8% and 2.75%; in assay [3], -2.55% and 17%; in assay [4] it was -19.1% and -1.1%; in assay [5], 0.65% and -13.8%; in assay [6] it was 20.4% and 17.1%.
With `C=CCN1C(=O)CS/C1=N/NC(=O)C(O)(c1ccccc1)c1ccccc1`, the growth inhibition is -19.6% in assay [1]; -47.7% in assay [2]; 6.1% in assay [3]; -25.4% in assay [4]; -24.3% in assay [5]; -4.05% in assay [6].
In the case of `O=c1ccc(-c2ccc(-n3ccnc3)cc2)nn1CCO`, the growth inhibition in assay [1] was -39.4%; in assay [2], -49.5%; in assay [3], -24.7%; in assay [4] it was -2.7%; in assay [5], -38%; in assay [6] it was -10.8%.
As for `CCC(C)(CC=C(C)C)c1ccncc1` (stereo not given), the growth inhibition in assay [1] was -6.7%; in assay [2] it was 1.95%; in assay [3] it was 3.1%; in assay [4], -16.8%; in assay [5] it was 9.6%; in assay [6] it was -9.6%.
Take `c1ccc2c(c1)C(=NCCCN1CCCCCCC1)c1cccn1-2`: the growth inhibition was 23.5% in assay [1]; 9.95% in assay [2]; 29.1% in assay [3]; -2.7% in assay [4]; 23.1% in assay [5]; 25.4% in assay [6].
As to `COc1ccc(N/C=C/C2=[N+](C)c3ccccc3C2(C)C)c(OC)c1`, the growth inhibition in assay [1] is 1.85% and -24.3%; in assay [2] it was -17.2% and -19.6%; in assay [3], -8.5% and -20.9%; in assay [4], 0.45% and -58.4%; in assay [5], -5.55% and -2.4%; in assay [6], 5.5% and -7.05%.
In the case of `COc1ccc(OC)c(/C=N\NC(=O)N/N=C/c2cc(OC)ccc2OC)c1`, the growth inhibition in assay [1] is -9.4%; in assay [2], -20.6%; in assay [3], 11.3%; in assay [4], -2.05%; in assay [5] it was 22.8%; in assay [6], -3.9%.
On to `COC(=O)C(Cc1ccccc1)C(=O)C(CC(=O)OC(C)(C)C)NC(=O)OC(C)(C)C` (stereo not given), for which the growth inhibition in assay [1] was 14.7%; in assay [2], 1.15%; in assay [3], 17%; in assay [4] it was 10.8%; in assay [5], 22.1%; in assay [6], -27.5%.
Turning to `O=C1C=C(c2ccccc2)C(c2ccccc2)C(c2ccccc2)C1` (stereo not given), the growth inhibition in assay [1] is 1.4%; in assay [2], 21%; in assay [3], 16.4%; in assay [4], -5.35%; in assay [5] it was 3.85%; in assay [6], -3.1%.
As to `O=C1OC(c2ccccc2)=C2CCC3CCCCN1C23` (stereo not given), the growth inhibition in assay [1] is -2.15%; in assay [2], -29.7%; in assay [3], 12.8%; in assay [4], 23.4%; in assay [5], 34.6%; in assay [6] it was 9.25%.
As for `COc1ccccc1OC(=O)c1ccccc1`, the growth inhibition in assay [1] is -27.4%; in assay [2], 7.4%; in assay [3], -22.8%; in assay [4], -9.1%; in assay [5], 11.5%; in assay [6], -5.35%.
For `CC1(C)C2CCC1(C)C(/C=N/NC(N)=O)C2` (stereo not given), the growth inhibition in assay [1] is 5.4%; in assay [2], 17.8%; in assay [3], -5.6%; in assay [4], -46%; in assay [5], 20.4%; in assay [6], 12.8%.
`O=C(N/N=C/c1ccc(O)cc1)C(c1ccccc1)N1CCCCC1` (stereo not given): the growth inhibition is 5.85% in assay [1]; -7.05% in assay [2]; -7.4% in assay [3]; -18.8% in assay [4]; 3.05% in assay [5]; -5.3% in assay [6].
